HP1b chromo inh: HTS for Inhibitors of HP1-beta Chromodomain Interactions with Methylated Histone Tails. AlphaScreen HP1-beta / biotin-H3K9me3 peptide binding. Potency, µM (top dose mostly 114 µM), for the others: at the top dose activity change, negative = inhibition, usual class: inhibitors. 390,000 compounds, 0.56% hits. AID 540317, 2011; note: nearly all actives have a fitted effect of over 70% in size
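HP1-beta protein (50 nM final) preincubated 30 min at room temperature with biotinylated H3(1-18)K9me3 peptide (50 nM) in PBS pH 7.4, 0.01% Tween-20, then compound added for 30 min. AlphaScreen streptavidin donor/nickel chelate acceptor beads (10 ug/mL final), 30 min dark, luminescence read.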
JMJD2A Tudor: qHTS Assay for Inhibitors of JMJD2A-Tudor Domain; Lysine-specific demethylase 4A (Homo sapiens), O75164; AlphaScreen JMJD2A-Tudor / H3K4me3 peptide binding; Potency, µM (series often up to 114 µM), for inactives: top-dose activity change, negative = inhibition, usual class: inhibitors; 390,000 compounds, 4.4% hits; note: % is set by controls: 0 for no effect and ±100 for the full control effect; nearly all actives have a fitted effect of over 50% in size
G9a block: qHTS Assay for Inhibitors of Histone Lysine Methyltransferase G9a. G9a H3K9 monomethylation, AlphaScreen, 2 h. Histone-lysine N-methyltransferase EHMT2 (Homo sapiens), Q96KQ7. 350,000 compounds, 8.8% hits. Potency, µM (series often up to 102 µM), for inactives: at the highest dose activity, negative = inhibition, hits mostly inhibitors. AID 504332, 2011; note: % is set by controls: 0 for no effect and ±100 for the full control effect; nearly all actives have a fitted effect of over 75% in size
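Readings reflect AlphaScreen signal from monomethyl-H3K9 antibody detection. HMT at 20 nM; substrate b-H3K9 500 nM; cofactor SAM 20 uM; 2 h RT reaction; compounds tested as titrations in qHTS with 15 min preincubation.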
BAZ2B block: qHTS Assay for Inhibitors of BAZ2B; 360,000 compounds, 4.4% hits; AID 504333, 2011; AlphaScreen BAZ2B-H3K14Ac peptide displacement; Bromodomain adjacent to zinc finger domain protein 2B (Homo sapiens), Q9UIF8; Potency, µM (series often up to 114 µM), for the others: at the highest dose activity change, negative = inhibition, usual class: inhibitors; note: % is set by controls: 0 for no effect and ±100 for the full control effect; nearly all actives have a fitted effect of over 60% in size
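Protein-peptide AlphaScreen: BAZ2B 50 nM, b-H3K14Ac 50 nM, 1x PBS pH 7.4 + 0.01% Tween-20. Preincubation 30 min RT; cpd 30 min RT (top 110 uM); beads 20 min RT, light-protected.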
Sfp inh: qHTS Assay for Inhibitors of Bacillus subtilis Sfp phosphopantetheinyl transferase (PPTase) | AID 1490, 2009 | 4'-phosphopantetheinyl transferase ffp (Bacillus subtilis), Q9F4F7 | 310,000 compounds, 3.5% hits | Biochemical Sfp PPTase activity, qHTS | Potency, µM, without a hit: largest response in the series, negative = inhibition, most hits filed as inhibitors;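 note: the enzyme is Sfp with the accession as filed and its product quenches rhodamine fluorescence; 0% = enzyme reaction without inhibitor and -100% = no enzyme wells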
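Reaction rates are the 30-min fluorescence difference (ex 525, em 598 nm) in wells containing 15 nM Sfp, 5 uM rhodamine-CoA and 12.5 uM BHQ-2-YbbR at pH 7.6 with 10 mM MgCl2.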
L3MBTL1 block: qHTS Assay for the Inhibitors of L3MBTL1; Lethal(3)malignant brain tumor-like protein 1 (Homo sapiens), Q9Y468; AlphaScreen L3MBTL1–H3K9me1 peptide binding; Potency, µM (series often up to 57.1 µM), without a hit: top-dose activity, negative = inhibition, usual class: inhibitors; 230,000 compounds, 0.66% hits; AID 485360, 2010; note: % is set by controls: 0 for no effect and ±100 for the full control effect; nearly all actives have a fitted effect of over 60% in size
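AlphaScreen assay: L3MBTL1 (50 nM final) was preincubated 30 min at room temperature with biotinylated H3(1-15)K9me1 peptide (75 nM final), then 30 min with library compounds; streptavidin donor and nickel chelate acceptor beads (10 ug/mL final) added, 30 min dark.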
Active calls of the source: *; ? = inconclusive; nt = no result shown; [ ] = dose if it differs, or a comment. An excerpt weighted towards active compounds, which were near 12% of everything screened. Calls come from the whole dose curve; as a rule, active = well fitted curve in the direction sought with a large enough effect; inconclusive = small, poorly fitted or top-dose-only effect, or another doubt; inactive = no such curve, though single readings can be large; an effect the other way counts as inactive or inconclusive. Potency is the fitted concentration of half-maximal effect.

SMILES	HP1b chromo inh	JMJD2A Tudor	G9a block	BAZ2B block	Sfp inh	L3MBTL1 block
Cc1nc(C)c(CCNC(=O)c2ccc(C(F)(F)F)cc2)s1	21.1%	-7.6%	44.7µM*	4.5%	-2.8%	3.3%
Cc1cccc(NS(=O)(=O)c2ccc3c(c2)CC(C)N3C(=O)C2CCC2)c1C (configuration not stated)	31.5%	-7.9%	-0.2%[59 µM]	2.0%	nt	nt
CCOc1ccc(N2C(=O)c3cccnc3C2Nc2ccc(F)cc2)cc1 (configuration not stated)	3.4%	-26.6%	56.2µM*	36.4%	-17.8%	32.3%
COc1cc(Cl)c(C)cc1N1C(=O)CN(Cc2ccccc2)C1=S	10.9%	-3.0%	35.5µM*	-23.8%	?	nt
CCN1C(=O)[C@H]2[C@H]3[C@H](O)[C@H](O)C/C(=N/O[C@@H]4O[C@@H](COC(C)=O)[C@@H](OC(C)=O)[C@@H](OC(C)=O)[C@H]4OC(C)=O)[C@H]3CC[C@@H]2C1=O	nt	nt	nt	nt	4.1%	nt
O=S(=O)(Nc1ccc(-c2cn3c(n2)SCC3)cc1)c1cccs1	1.7%	-30.8%	35.5µM*	-27.4%	5.1%	nt
COc1ccc2nc(C)cc(Nc3ccc(Cl)c(Cl)c3)c2c1	28.1%	-22.9%	-3.8%[59 µM]	-1.5%	nt	nt
CCOC(=O)c1ccc(NC(=O)CSc2nccn2Cc2ccc(OC)cc2)cc1	-6.9%[57 µM]	?	?	?	nt	nt
COc1cc2c(cc1OC)C(c1ccccc1O)N(C1CC(=O)N(c3ccccc3)C1=O)CC2 (configuration not stated)	15.6%	-9.6%	8.91µM*	-29.1%	?	-1.7%[11.4 µM]
Cc1cc(C(=O)NC(Cc2ccccc2)C(=O)O)c(C)o1 (configuration not stated)	-11.0%	-16.1%	70.8µM*	-33.3%	12.2%	nt
O=C(NC1CCC(O)CC1)c1cc(-c2ccco2)nc2ccccc12 (configuration not stated)	-14.5%	?	39.8µM*	22.4µM*	17.8µM*	nt
COc1ccc(N2CCN(C(=O)c3ccc4c(c3)NC(=O)C(CSCc3cccc(F)c3)N4)CC2)cc1 (configuration not stated)	nt	nt	20µM*	-36.8%	56.2µM*	nt
COc1ccc(CCNC(=O)c2ccc3nc(-c4ccco4)c(-c4ccco4)nc3c2)cc1OC	?	?	?	50.1µM*	10µM*	?
COc1cc(OC)c(C2CC(=O)N3CN(c4ccccc4)CSC3=C2C#N)cc1OC (configuration not stated)	?	5.62µM*	3.16µM*	25.1µM*	3.16µM*	-6.7%
Cc1cccn2c(=O)c(C(=O)N3CCN(c4ccc(Cl)cc4)CC3)cnc12	-15.0%	-19.3%	4.3%[59 µM]	-12.8%	nt	nt
CCOc1cccc2sc(N(CCN(C)C)C(=O)c3cc4ccccc4cc3OC)nc12	-20.4%	44.7µM*	39.8µM*	?	?	nt
CN(c1nnc(N)s1)C1CCCCC1	41.0%	-1.4%	39.8µM*	-1.5%	3.5%	2.6%
COc1c(Cl)cc(Cl)cc1CNCCNCC(C)O (configuration not stated)	37.7%	?	35.5µM*	-30.3%[57.1 µM]	-4.8%	-10.3%
Cc1ccc(Nc2nc(C)cc(C)n2)c(Br)c1	74.9%	45.4%	33.4%	23.1%	1.3%	18.7%
Cc1ccc(-c2nn(-c3ccccc3)cc2/C=N/n2c(-c3cccs3)n[nH]c2=S)cc1	-18.3%	?	?	-33.6%	2.8%	nt
Cn1c(=O)c2c(nc(SCC(=O)O)n2Cc2cccc(C(F)(F)F)c2)n(C)c1=O	47.1%	-27.3%	14.1µM*	4.5%	6.4%	7.7%
Cc1ccc(C=C2C(=O)c3ccccc3C2=O)o1	?	?	25.1µM*	39.8µM*	-10.3%	?
Cc1ccc(N2C(=O)CCSC23C(=O)N(Cc2ccc(F)cc2)c2ccccc23)cc1 (configuration not stated)	-5.1%	-31.7%	?	-10.0%[57.1 µM]	nt	nt
O=C(NCCCN1CCN(c2ccccc2)CC1)c1sc2ncccc2c1-n1cccc1	-16.0%[57 µM]	?	-30.2%[59 µM]	?	nt	nt
O=C(CC1C(=O)NCCN1CC1CCCCC1)NCc1ccccc1Cl (configuration not stated)	0.5%	-31.2%	-8.8%[12.7 µM]	-25.2%	4.2%	-4.1%
SMILES	HP1b chromo inh	JMJD2A Tudor	G9a block	BAZ2B block	Sfp inh	L3MBTL1 block
COc1ccc(NC(=O)CCCc2nc(-c3ccco3)no2)c(OC)c1	49.6%	-14.6%	3.3%[59 µM]	?	nt	nt
CC(=O)c1ccc(S(=O)(=O)Nc2ccc(-c3ccc4nnc(C)n4n3)cc2)cc1	14.7%	-35.2%	-35.1%	70.8µM*	1.6%	nt
CCOC(=O)c1cc(S(=O)(=O)Nc2ccc(C)cc2Cl)[nH]n1	13.2%[57 µM]	-32.9%	8.91µM*	79.4µM*	nt	nt
NC(=S)Nc1cccc2cn[nH]c12	19.6%	-9.6%	-23.0%	2.9%	56.2µM*	?
CC(C)(O)C1Cc2cc(/C=C/C(=O)O)c(O)cc2O1 (configuration not stated)	?	3.98µM*	2µM*	20µM*	6.31µM*	3.5%
COc1cccc(C2/C(=C(\O)c3ccc4c(c3)OCCO4)C(=O)C(=O)N2CCCn2ccnc2)c1 (configuration not stated)	20.4%	63.1µM*	?	56.2µM*	14.8%	nt
COc1cc(C/C=C/c2ccccc2)c(OC)cc1O	nt	nt	?	nt	-40.1%	nt
Cc1ccc(NC(=O)CSc2nc3ccc(Br)cc3[nH]2)c(C)c1	30.2%	-14.5%	8.91µM*	2.5%	nt	nt
COc1cccc(N2CCN(C(=O)CN3CCSc4ccc(S(=O)(=O)N(C)C)cc43)CC2)c1	6.4%[57 µM]	-28.8%	1.6%[59 µM]	-27.1%	nt	nt
CCc1nnc(NC(=O)c2ccc(S(=O)(=O)N(CC(C)C)CC(C)C)cc2)o1	39.6%	-8.2%	-30.4%[59 µM]	-5.1%	15.3%	146.4%
Cc1ccc(C(=O)NNC(=O)c2ccc(C)cc2)cc1	14.2%	-14.7%	8.1%	nt	12.9%	6.7%
CCOC(=O)C1C(C(=O)OC)=C(c2ccc(F)cc2)c2ccc(OC)cc2N1S(=O)(=O)C(F)(F)F (configuration not stated)	nt	nt	-1.8%[59 µM]	nt	9.9%	nt
Cc1ccccc1C(OCCN(C(C)C)C(C)C)c1ccccc1 (configuration not stated)	?	0.891µM*	28.2µM*	?	-8.8%	3.9%

Source: PubChem BioAssay (National Center for Advancing Translational Sciences (NCATS))
